RGS4-Gao reg – human RGS4-Galphao interaction regulation | Multiplexed bead flow cytometry, RGS4-Galphao binding; actives lie on both sides | binding response (% of control), % at 10 µM | hit rate 0.33% among 220,000 | AID 1415; in the data active = binding response below about 49% or above about 150%; inactive = in between;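 also: fluorescent Galphao activated with aluminum fluoride binding bead-coupled RGS4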
Target sequence (P09471 whole entry, looked up): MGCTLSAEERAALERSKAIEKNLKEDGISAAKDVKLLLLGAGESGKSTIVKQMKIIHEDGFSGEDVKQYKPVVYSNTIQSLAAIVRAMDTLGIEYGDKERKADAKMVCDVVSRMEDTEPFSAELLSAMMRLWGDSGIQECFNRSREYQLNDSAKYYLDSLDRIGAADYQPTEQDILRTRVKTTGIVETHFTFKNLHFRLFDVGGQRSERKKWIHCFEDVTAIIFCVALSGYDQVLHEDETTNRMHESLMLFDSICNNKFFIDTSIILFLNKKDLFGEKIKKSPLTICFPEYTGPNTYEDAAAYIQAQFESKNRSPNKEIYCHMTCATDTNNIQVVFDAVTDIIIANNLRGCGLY
RGS7-Gao – regulators of human RGS7-Galphao interaction. Multiplexed bead flow cytometry, RGS7-Galphao binding; actives lie on both sides. binding response (% of control), % at 10 µM. hit rate 0.35% among 220,000. AID 1439; in the data active = binding response below about 49% or above about 150%; inconclusive = no clear call, values can overlap the other calls; inactive = in between;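 also: fluorescent Galphao held in activated GDP-AlF4 state binding bead-coupled RGS7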
Avidin fluor – avidin bead compound fluorescence profile. fluorescence (KMESF) at 10 µM. AID 1775. hit rate 0.38% among 220,000. Avidin beads, compound fluorescence 488/530 nm, flow cytometry; active compounds read high; in the data active = fluorescence above about 47
RGS16-Gao HTS – regulators of human RGS16-Galphao interaction; O15492+P09471; bead-based flow cytometry RGS16-Galphao binding, fluorescence; actives lie on both sides; binding response (% of control), % at 10 µM; hit rate 0.38% among 220,000; AID 1441; call rule not given here;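 also: Galphao activated by GDP with aluminum fluoride before binding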
GSH bead fluor – compound fluoresces at 488/530 nm on GSH beads. AID 1776. hit rate 0.25% among 190,000. GSH beads flow cytometry, compound fluorescence 488/530 nm; active compounds read high. fluorescence (KMESF) at 10 µM; in the data active = fluorescence above about 89;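 also: glutathione beads carrying GST-tagged Bcl family fusion proteins plus one bare bead set; values are compound well signal with DMSO vehicle wells as background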
RGS8-Gao reg – human RGS8-Galphao interaction regulation; AID 1423; hit rate 0.34% among 220,000; P09471; response (percent of control binding), % at 10 µM; multiplexed bead flow cytometry, RGS8-Galphao binding; actives lie on both sides; in the data active = response below about 60% or above about 140%; inactive = in between;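 also: Galphao activated as the GDP aluminium fluoride complex binding bead-coupled RGS8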
* hit, by the source's call; ? = inconclusive; . = no result shown; + = active, no number; ! = repeats disagree; [ ] = another dose, or the depositor's remark. A selection: hits, their analogues and other compounds. The true share with any hit is near 1.2%.

SMILES	RGS4-Gao reg	RGS7-Gao	Avidin fluor	RGS16-Gao HTS	GSH bead fluor	RGS8-Gao reg
C=CCNC(=O)CCCc1ccccc1	101	114	52*	100	22	101
COC(=O)c1[nH]c2cccc(Cl)c2c1NC(=O)CN1CCCCC1C (stereo not given)	97	95	6	101	33	100
CCc1nnc(NC(=O)CSc2ccc(-c3cccs3)nn2)s1	94	94	9	95	12	99
O=C(CSc1nc2ccc(Cl)cc2[nH]1)NCCc1ccccc1	100	100	14	99	5	101
Cc1ccc(CN2CCSc3ccc(C(=O)NCc4cccnc4)cc32)cc1	96	?	8	93	13	98
CC(C)c1onc(C(=O)NCCc2ccccc2)c1[N+](=O)[O-]	102	94	10	98	11	100
CC(=O)Oc1ccc2c(c1)Oc1cc(OC(C)=O)ccc1C21OC(=O)c2ccccc21	581*[activator]	628*[activator]	399*	888*[activator]	200*	165*[activator]
COC(=O)C1=C(C)N(c2cc(C)cc(C)c2)/C(=C/c2ccc(O)cc2)C1=O	102	101	13	103	10	102
Cc1cc(C(=O)OCc2nnc(-c3ccccc3)o2)c(C)n1-c1ccccc1	101	101	7	106	261*	102
Cc1ccc(N(CC(=O)NCc2ccco2)C(=O)CCC(=O)Nc2ccccn2)cc1C	100	99	8	104	254*	98
CC(=O)NNc1cc(N2CCOCC2)nc(N2CCOCC2)n1	104	?	9	101	16	101
O=C(COc1ccccc1)NC1CCCc2ccccc21 (stereo not given)	95	99	13	99	6	100
C=CCCC(=O)Nc1nc(C)c(-c2csc(Nc3cc(OC)ccc3OC)n2)s1	105	103	27	102	22	103
COC(=O)c1ccc(Cl)c(NC(=O)NC23CC4CC(CC(C4)C2)C3)c1	99	103	12	99	18	99
Cc1cc(C)n(-c2ncnc3sc4c(c23)CCCC4)n1	97	95	9	100	15	100
Cc1ccc(C)c(OCCCC(=O)N2CCOCC2)c1	98	103	10	94	10	100
Cc1ccc(CNC(=O)c2cnc(-c3ccccn3)nc2C(F)(F)F)cc1	105	102	7	99	276*	102
Cc1cc2ncn(C(=O)N3CCCCCC3)c2cc1C	91	93	2	44	97*	88
CCn1c(SCC(=O)Nc2ccc(-c3nc4ccc(C)cc4s3)cc2)nnc1-c1ccccc1	115	112	256*	393	24	104
COc1ccc(S(=O)(=O)N2CCOCC2)cc1NC(=O)Cc1ccccc1Cl	103	107	14	102	18	102
CC(=O)Cc1nsc(NC(=O)c2ccc(-c3cc(C(F)(F)F)ccc3Cl)o2)n1	102	100	8	100	50	103
CCOC(=O)c1[nH]c(C)c(C(=O)Nc2ccc(C)c(Cl)c2)c1C	100	110	62*	101	25	102
Fc1ccc(NC(=S)N/N=C/c2ccc(F)c(F)c2)cc1	106	130	80*	110	22	102
COC(=O)c1cccc(NC(=O)NC23CC4CC(CC(C4)C2)C3)c1	100	102	8	102	243*	102
Cc1cccc(N2CCN(Cc3cc(=O)n4ccsc4n3)CC2)c1C	96	96	7	96	21	100
SMILES	RGS4-Gao reg	RGS7-Gao	Avidin fluor	RGS16-Gao HTS	GSH bead fluor	RGS8-Gao reg
COc1ccc(OC)c(C2C=C(c3ccc(C)c(C)c3)Nc3nnnn32)c1 (stereo not given)	106	112	51*	102	53	102
CCN(CC)S(=O)(=O)c1cccc(NC(=O)COC(=O)c2ccc(Br)o2)c1	98	100	4	60	255*	92
O=C(CSc1nnc(-c2ccc(S(=O)(=O)N3CCCC3)cc2)o1)NCc1ccccc1	96	101	7	103	113*	100
O=C(O)CN1CCCCC1	99	97	11	100	13	99
O=C(NCCC(=O)N1CCN(c2ncccn2)CC1)c1ccccc1	102	101	11	102	25	98
CN(C)C(=O)Cn1cnc2c(cnn2-c2ccccc2Cl)c1=O	98	101	8	95	13	97
CCOc1ccc(-n2c(-c3ccccc3)c[n+]3c2CCC3)cc1	96	?	10	100	20	100
CCOC(=O)Nc1ccc2c(c1)OCO2	101	102	39	100	20	103
Cc1ccc(OCCN2C(=O)c3ccccc3C2=O)cc1	92	91	18	94	13	91
CC(Nc1n[nH]c(=S)[nH]c1=O)C(=O)OCc1ccccc1 (stereo not given)	112	102	6	59	238*	96
Cn1c2ccccc2c2c(C(=O)N3CCN(C(=O)c4ccco4)CC3)cn(C3CCCCC3)c(=O)c21	65	71	11	62	149*	93
COc1cc(S(=O)(=O)N2CCN3CCCC3C2)ccc1-n1cnnn1 (stereo not given)	73	82	15	79	25	87
CS/C(N)=N/S(=O)(=O)c1ccc(NC(C)=O)cc1	114	?	75*	87	.	84
CC(C)CNC(=O)COC(=O)c1cc(Cl)cc(Cl)c1N	93	95	7	99	265*	95
FC(F)C(F)(F)c1cc(-c2ccc(Cl)cc2)n[nH]1	110	?	5	108	.	104
CCN1/C(=C/C=C/c2oc3ccc(-c4ccccc4)cc3[n+]2CC)Oc2ccc(-c3ccccc3)cc21	+[activator]	+[activator]	994*	+[activator]	640*	300*[activator]
O=c1c2ccccc2nc(SCc2cccc(F)c2)n1Cc1ccco1	108	122	72*	109	25	100
Cc1ccc2[nH]c(-c3ccccc3)cc(=O)c2c1	98	103	33	94	12	96
CCC(Sc1ccc(C(=O)O)cc1)C(=O)O (stereo not given)	102	106	50*	100	21	101
CCCCOCC(O)Cn1c(C)nc2ccccc21 (stereo not given)	106	102	9	114	261*	102
O=C(/C=C/c1ccccc1)Oc1cccc(C(=S)N2CCOCC2)c1	104	104	3	103	11	101
CCn1nnc(NC(=O)c2cccnc2Cl)n1	98	99	9	105	259*	101
C=C(C)c1cccc(C(C)(C)NC(=O)NCCCn2ccnc2)c1	101	103	50*	100	25	101
O=C1S/C(=C/c2ccc(N3CCOCC3)o2)C(=O)N1Cc1ccc(F)cc1	100	103	10	98	16	86
O=[N+]([O-])c1ccc2nc(SCc3ccccc3Cl)sc2c1	93	97	16	95	19	99
CCOC(=O)CCCNC(=O)COC(=O)c1cccc(C)c1O	96	92	7	106	261*	97
CCOC(=O)c1c(-c2ccc(C)cc2)csc1NC(=O)CCN1CC(C)OC(C)C1 (stereo not given)	103	101	8	136	11	108

Screening data: PubChem, NMMLSC
